Test results taken from PubChem BioAssay (Tox21).
Inconclusive results are not listed. Where a call stands in place of a potency, no number is given. Unmarked numbers belong to inactive results. Active and inactive are the calls of the source. Calls follow the shape of the dose curve; as a rule, active = well fitted cell-killing curve with a large enough effect in the repeat runs; inconclusive = weak or mixed curves, or effect the other way; inactive = flat fitted curve, though single readings scatter.

Experiment: qHTS RealTime-Glo MT Cell Viability Assay in HEK293 cells - 0 hour (AID 1224880); also: nearly all actives have a fitted effect of over 45% in size; as to activity change, negative = cytotoxicity: top concentration of the series differs between compounds
Conditions: RealTime-Glo luminescence; series mostly up to 76.8 µM
Text: U.S. Tox21 Program National Center for Advancing Translational Sciences [NCATS] NIH Chemical Genomics Center [NCGC] U.S. Environmental Protection Agency [EPA] National Institutes of Environmental Health Sciences [NIEHS] National Toxicology Program [NTP] U.S. Food and Drug Administration [FDA] Tox21 Assay Overview: Measure of cell viability is critical in the cell-base assay. Analysis of cell viability is necessary for the characterization of cell responses to cytotoxic drugs and environmental stress. A RealTime-Glo MT Cell Viability Assay to monitor cell viability in real time of continues cell culture during 40 hours of compound treatment was used to screen Tox21 10K library compounds in Hek293 cells. The RealTime-Glo MT Cell Viability Assay is a nonlytic, homogeneous, bioluminescent method to measure cell viability in real time using a simple, plate-based method. The assay involves adding NanoLuc luciferase and a cell-permeant prosubstrate to cells in culture. Viable cells reduce the proprietary prosubstrate to generate a substrate for NanoLuc luciferase. This substrate diffuses from cells into the surrounding culture medium, where it is rapidly used by the NanoLuc Enzyme to produce a luminescent signal. The signal correlates with the number of viable cells, making the assay well suited for cytotoxicity studies.
Tox21 Assay Protocol Summary: The mixture of Hek293 cell suspension and reagents were dispensed at 600cells/6 ul/well in 1536-well tissue culture treated black solid bottom plates using a Multidrop dispenser. After the assay plates were incubated at a 37 C/5% CO2 incubator for 5 hours, 23 nL of compounds dissolved in DMSO, positive and negative controls was transferred to the assay plate by a pintool work station. The plates were incubated at 37 C for 40 hours. The luminescence intensity were measured at 0h, 8h, 16h, 24h, 32h and 40h time points using ViewLux plate reader during compound treatment.
Potency is read from the fitted curve at half-maximal effect.

SMILES | Potency | activity change, negative = cytotoxicity
Cc1cc(C)c(O)c(C(C)(C)C)c1 | inactive | 
C=Cc1ccc(O)c(OC)c1 | inactive | 
CS(=O)(=O)c1ccc([C@@H](CC2CCCC2)C(=O)Nc2cnccn2)cc1Cl | inactive | 
CC1=C(/C=C/C(C)=C/C=C/C(C)=C\C(=O)O)C(C)(C)CCC1 | inactive | 
Nc1ccc(Cl)c([N+](=O)[O-])c1 | inactive | 
C=Cc1ccncc1 | inactive | 
COc1ccc2ccccc2c1 | inactive | 
O=[N+]([O-])c1ccc(O)c2ncccc12 | inactive | 
COC(=O)c1ccc([N+](=O)[O-])cc1 | inactive | 
CC(C)=CCC[C@H](C)CC=O | inactive | 
C1CCSC1 | inactive | 
CC(C)(C)c1ccc(OC2CCCCC2O)cc1 (stereo not given) | inactive | 
Cc1ccc2n[nH]nc2c1 | inactive | 
O=C1CCCCCCCCCCCCCC1 | inactive | 
[Cl][Eu]([Cl])[Cl] | inactive | 
CN1CCN(C)CC1 | inactive | 
COc1cc(C(C)C)ccc1C |  | 6.56% [at 15.8 µM]
Nc1cccnc1N | inactive | 
Cc1ccc(S(=O)(=O)C(I)I)cc1 | 616 nM (active) | 
Nc1ccc2c(S(=O)(=O)O)cccc2c1S(=O)(=O)O | inactive | 

SMILES | Potency | activity change, negative = cytotoxicity
SC1CCCCC1 | inactive | 
Cn1c(=O)[nH]c2ncn(C)c2c1=O | inactive | 
CSc1ccc(O)cc1C | inactive | 
C=C(C)C1CCC(C)CC1O (stereo not given) | inactive | 
CN(C)CCOc1ccc(/C(=C(/CCCl)c2ccccc2)c2ccccc2)cc1 | inactive | 
Cc1ccc(Cl)c(N)c1Cl | inactive | 
O=C1c2ccccc2C(=O)c2c(Cl)cccc21 | inactive | 
O=C1OC(O)C(C(Cl)Cl)=C1Cl (stereo not given) | inactive | 
C[C@H]1O[C@@H](O[C@H]2CC[C@@]3(C)[C@H](CC[C@@H]4[C@@H]3C[C@@H](O)[C@]3(C)[C@@H](C5=CC(=O)OC5)CC[C@]43O)C2)C[C@H](O)[C@@H]1O[C@H]1C[C@H](O)[C@H](O[C@H]2C[C@H](O)[C@H](O[C@@H]3O[C@H](CO)[C@@H](O)[C@H](O)[C@H]3O)[C@@H](C)O2)[C@@H](C)O1 | inactive | 
N#Cc1nc(Cl)c(Cl)c(Cl)c1Cl | inactive | 
c1ccc2c(c1)-c1ccc3ccc4cccc5cc-2c1c3c45 | inactive | 
Oc1ccc2c(c1)CCC2 | inactive | 
CN1CCN(c2ccccc2/C=C2\SCCN(c3ccc(Cl)c(Cl)c3)C2=O)CC1 | inactive | 
CC(=O)CC(N)=O | inactive | 
O=C(NCc1ncc(C(F)(F)F)cc1Cl)c1c(Cl)cccc1Cl | inactive | 
Nc1ccc(F)c([N+](=O)[O-])c1 | inactive | 
O=C(Nc1ccc([N+](=O)[O-])cc1)Nc1ccc([N+](=O)[O-])cc1 (tested in a mixture with another compound) | inactive | 
NC(=O)c1ccccc1Cl | inactive | 
Cc1c(Cl)c(=O)oc2cc(O)ccc12 | inactive | 
C/C=C/C(=O)OCC(C)C | inactive | 
